Inconclusive results are not listed. Values without a mark were called inactive. Active and inactive are the calls of the source. Calls follow the shape of the dose curve; as a rule, active = well fitted curve in the direction sought with a large enough effect; inconclusive = small, poorly fitted or top-dose-only effect, or another doubt; inactive = no such curve, though single readings can be large; an effect the other way counts as inactive or inconclusive.
Experiments:
[1] = BET inhibitor-based combinations targeting novel dependencies in MECOM-rearranged (r) AML: SET-2 cell line (AID 2202231); details: SET-2 AML cells viability, CellTiter-Glo luminescence, 48 h; viability: stronger effect = lower value, concentration not given here; also: nearly all actives have a fitted effect of over 35% in size;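 as to viability: plate controls were DMSO treated cells for no effect and wells without cells for full effect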
Summary of the method: (§1)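 A 48 hr incubation preceded viability reading by CellTiter-Glo, with 15 min room-temperature development. Dose series had 11 points; normalization used DMSO and empty wells; AUC was computed and mean-centered per line as Z-AUC.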

[2] = BET inhibitor-based combinations targeting novel dependencies in MECOM-rearranged (r) AML: OCI-AML3 cell line (AID 2202232); details: Potency: OCI-AML3 viability; also: nearly all actives have a fitted effect of over 35% in size
Summary of the method: as §1

[3] = BET inhibitor-based combinations targeting novel dependencies in MECOM-rearranged (r) AML: MV-4-11 cell line (AID 2202233); also: nearly all actives have a fitted effect of over 45% in size
Summary of the method: (§2)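 Each compound is tested in an 11-point concentration series against 500 seeded cells/well for 48 hr. The luminescent viability signal is normalized to DMSO and blank wells, then reduced to AUC and a cell-line-centred Z-AUC.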

[4] = BET inhibitor-based combinations targeting novel dependencies in MECOM-rearranged (r) AML: HNT-34 cell line (AID 2202234); also: nearly all actives have a fitted effect of over 35% in size
Summary of the method: as §2

[5] = BET inhibitor-based combinations targeting novel dependencies in MECOM-rearranged (r) AML: UCSD-AML1 cell line (AID 2202235); also: nearly all actives have a fitted effect of over 40% in size
Summary of the method: as §2

[6] = BET inhibitor-based combinations targeting novel dependencies in MECOM-rearranged (r) AML: AML-191 cell line (AID 2202236; also: nearly all actives have a fitted effect of over 35% in size)
Summary of the method: as §1

[7] = BET inhibitor-based combinations targeting novel dependencies in MECOM-rearranged (r) AML: AML-194 cell line (AID 2202237; also: nearly all actives have a fitted effect of over 40% in size)
Summary of the method: as §1
Potency is read from the fitted curve at half-maximal effect.

Row | Molecule | Potency [1] | Potency [2] | Potency [3] | Potency [4] | Potency [5] | Potency [6] | Potency [7] | viability [1] [%]
1 | C=CC(=O)Nc1cccc(Oc2nc(Nc3ccc(N4CCN(C)CC4)c(F)c3)nc3[nH]ccc23)c1 | 14.8 µM (active) | 8.33 µM (active) | 0.742 µM (active) | 1.32 µM (active) | 4.68 µM (active) | 5.9 µM (active) | 6.61 µM (active) | –
2 | Cc1ccc(C)c(OCCCC(C)(C)C(=O)O)c1 | – | inactive | inactive | inactive | inactive | inactive | inactive | 116
3 | N#Cc1c(N(CC(=O)O)CC(=O)O)sc(C(=O)O)c1CC(=O)O | – | inactive | inactive | inactive | inactive | inactive | inactive | 117
4 | CCC(=O)NCC[C@@H]1CCc2ccc3c(c21)CCO3 | – | inactive | inactive | inactive | inactive | inactive | – | 114
5 | OC1CCC([C@H](O)C[C@H]2c3c(F)cccc3-c3cncn32)CC1 (stereo not given in full) | – | inactive | inactive | inactive | inactive | inactive | inactive | 118
6 | Cc1ccc(Nc2ncc3c(n2)N(C)C(=O)N(c2cc(NC(=O)c4cccc(C(F)(F)F)c4)ccc2C)C3)cn1 | 0.934 µM (active) | 0.263 µM (active) | 0.0372 µM (active) | 0.0118 µM (active) | 0.0934 µM (active) | 0.0833 µM (active) | – | –
7 | CCC[C@H](NC(=O)/C(C#N)=C/c1cccc(Br)n1)c1ccccc1 | 4.17 µM (active) | 3.32 µM (active) | 2.95 µM (active) | 2.95 µM (active) | 3.32 µM (active) | 3.72 µM (active) | 7.42 µM (active) | –
8 | CCc1c(C(=O)NNC(=O)[C@@H](O)c2cc(F)cc(F)c2)ccc(O)c1C | – | inactive | inactive | inactive | 7.42 µM (active) | inactive | inactive | 97.8
9 | CN1C(=O)N[C@H](Cc2c[nH]c3c(Cl)cccc23)C1=O | – | inactive | 37.2 µM (active) | inactive | inactive | inactive | – | 113
10 | CCOc1ccc(-n2c([C@@H](C)N(Cc3cccnc3)C(=O)Cc3ccc(F)c(C(F)(F)F)c3)nc3ncccc3c2=O)cc1 | – | inactive | 18.6 µM (active) | inactive | inactive | inactive | – | 112
11 | CN1C(N)=N[C@](C)(c2cc(NC(=O)c3ccc(F)cn3)ccc2F)CS1(=O)=O | – | inactive | inactive | inactive | inactive | inactive | – | 121
12 | CN(C)c1cc(NC(=O)CNC(C)(C)C)c(O)c2c1C[C@H]1C[C@H]3[C@H](N(C)C)C(=O)C(C(N)=O)=C(O)[C@]3(O)C(=O)C1=C2O | – | inactive | inactive | inactive | 4.68 µM (active) | inactive | inactive | 74.8
13 | COc1ccc([C@@H](O)[C@@H](C)Oc2ccc([C@H]3O[C@H](c4ccc(O[C@H](C)[C@H](O)c5ccc(OC)c(OC)c5)c(OC)c4)[C@H](C)[C@H]3C)cc2OC)cc1OC | 13.2 µM (active) | 1.05 µM (active) | 4.17 µM (active) | 23.5 µM (active) | 18.6 µM (active) | 18.6 µM (active) | – | –
14 | Cc1ccc(C(=O)N(CCCN)[C@@H](c2oc3cc(Cl)ccc3c(=O)c2Cc2ccccc2)C(C)C)cc1 | 0.166 µM (active) | 0.0263 µM (active) | 0.0372 µM (active) | 0.0132 µM (active) | 0.0148 µM (active) | 0.0468 µM (active) | – | –
15 | N#CC(c1ccnc(NCCc2cccnc2)n1)c1nc2ccccc2s1 (stereo not given) | 18.6 µM (active) | 18.6 µM (active) | 6.61 µM (active) | 14.8 µM (active) | 18.6 µM (active) | 16.6 µM (active) | 18.6 µM (active) | –
16 | Ac-PHSCN-NH2 | – | inactive | inactive | inactive | inactive | inactive | inactive | 109
17 | COc1cc2c3c(n(CCCNCCO)c(=O)c2cc1OC)-c1cc2c(cc1C3=O)OCO2 | 0.148 µM (active) | 0.0934 µM (active) | 0.059 µM (active) | 0.059 µM (active) | 0.0742 µM (active) | 0.166 µM (active) | – | –
18 | C[C@@H](O)[C@@H]1NC(=O)[C@H](CCCCN)NC(=O)[C@@H](Cc2c[nH]c3ccccc23)NC(=O)[C@H](Cc2ccccc2)NC(=O)[C@@H](NC(=O)[C@H](N)Cc2ccccc2)CSSC[C@@H](C(=O)N[C@H](CO)[C@@H](C)O)NC1=O | – | inactive | inactive | inactive | inactive | inactive | inactive | 114
19 | Cc1cc(-n2c(=O)ccc3cnc4[nH]ccc4c32)ccc1F | – | inactive | 16.6 µM (active) | inactive | 18.6 µM (active) | 20.9 µM (active) | – | 115

Row | Molecule | Potency [1] | Potency [2] | Potency [3] | Potency [4] | Potency [5] | Potency [6] | Potency [7] | viability [1] [%]
20 | CN1C(=O)[C@@H](NC(=O)c2n[nH]c(Cc3ccccc3)n2)COc2ccccc21 | – | inactive | inactive | inactive | inactive | inactive | inactive | 110
21 | COc1cc(OC)c(/C=C/S(=O)(=O)Cc2ccc(OC)c(OP(=O)(O)O)c2)c(OC)c1 | 0.132 µM (active) | 0.118 µM (active) | 0.132 µM (active) | 0.105 µM (active) | 0.118 µM (active) | 0.118 µM (active) | 0.118 µM (active) | –
22 | CN(C)N=Nc1nc[nH]c1C(N)=O | 16.6 µM (active) | inactive | 9.34 µM (active) | inactive | inactive | 14.8 µM (active) | inactive | –
23 | COc1cccc2c1C(=O)c1c(O)c3c(c(O)c1C2=O)C[C@@](O)(/C(CO)=N/NC(=O)CCCCCN1C(=O)C=CC1=O)C[C@@H]3O[C@H]1C[C@H](N)[C@H](O)[C@H](C)O1 | 2.95 µM (active) | 0.417 µM (active) | 0.186 µM (active) | 0.934 µM (active) | 0.525 µM (active) | 1.05 µM (active) | 0.934 µM (active) | –
24 | CC(C)C(N)C(=O)OCC(CO)OCn1cnc2c(=O)[nH]c(N)nc21 (stereo not given) | – | inactive | inactive | inactive | inactive | inactive | inactive | 87
25 | NC(CC1c2ccccc2Oc2ccccc21)(C(=O)O)C1CC1C(=O)O (stereo not given) | – | inactive | inactive | inactive | inactive | inactive | inactive | 118
26 | CC(=O)N[C@H]1[C@H](O[C@@H]2c3ccc(c(Cl)c3)Oc3cc4cc(c3O[C@@H]3O[C@H](CO)[C@@H](O)[C@H](O)[C@H]3NC(=O)CCCCCCCC(C)C)Oc3ccc(cc3Cl)C[C@H]3NC(=O)[C@H](N)c5ccc(O)c(c5)Oc5cc(O)cc(c5)[C@H](NC3=O)C(=O)N[C@H]4C(=O)N[C@H]3C(=O)N[C@@H]2C(=O)N[C@@H](C(=O)O)c2cc(O)cc(O[C@H]4O[C@H](CO)[C@@H](O)[C@H](O)[C@@H]4O)c2-c2cc3ccc2O)O[C@H](CO)[C@@H](O)[C@@H]1O | – | inactive | inactive | inactive | inactive | inactive | inactive | 113
27 | CCN(CC)CCNc1ccc(C)c2sc3ccccc3c(=O)c12 | 18.6 µM (active) | 14.8 µM (active) | 7.42 µM (active) | 16.6 µM (active) | 16.6 µM (active) | 16.6 µM (active) | 16.6 µM (active) | –
28 | CCOC(=O)CCNc1cc(N2CCc3ccccc3CC2)nc(-c2ccccn2)n1 | 3.72 µM (active) | 14.8 µM (active) | 8.33 µM (active) | 2.35 µM (active) | 3.32 µM (active) | 2.95 µM (active) | 2.95 µM (active) | –
29 | CC[C@H]1OC(=O)[C@H](C)[C@@H](O[C@H]2C[C@@](C)(OC)[C@@H](O)[C@H](C)O2)[C@H](C)[C@@H](O[C@@H]2O[C@H](C)C[C@H](N(C)C)[C@H]2O)[C@](C)(O)C[C@@H](C)C(=O)[C@H](C)[C@@H](O)[C@]1(C)O | – | inactive | inactive | inactive | inactive | inactive | inactive | 113
30 | CN1CC(=O)N2[C@H](c3ccc4c(c3)OCO4)c3[nH]c4ccccc4c3C[C@@H]2C1=O | – | inactive | inactive | inactive | inactive | inactive | inactive | 116
31 | CC(C)C1CCC(C(=O)N[C@H](Cc2ccccc2)C(=O)O)CC1 (stereo not given in full) | – | inactive | inactive | inactive | inactive | inactive | inactive | 115
32 | CO[C@H]1/C=C\C=C(\C)C(=O)NC2=CC(=O)C(NCCN(C)C)=C(C[C@@H](C)C[C@H](OC)[C@H](O)[C@@H](C)/C=C(/C)[C@@H]1OC(N)=O)C2=O | 2.95 µM (active) | 0.118 µM (active) | 0.0295 µM (active) | 0.417 µM (active) | 0.296 µM (active) | 1.05 µM (active) | 0.662 µM (active) | –
33 | N=C1S/C(=C\c2ccc(-c3ccc4c(c3)C(=O)NC4=O)o2)C(=O)N1c1ccc(Br)cc1 | – | inactive | inactive | inactive | inactive | inactive | inactive | 117
34 | Nc1nc(F)nc2c1ncn2C1OC(COP(=O)(O)O)C(O)C1O (stereo not given) | 4.68 µM (active) | 18.6 µM (active) | 18.6 µM (active) | 16.6 µM (active) | 2.63 µM (active) | 6.61 µM (active) | 9.34 µM (active) | –
35 | CCCCCCCCCCCCCCCCCCCCCCO | – | inactive | inactive | inactive | inactive | inactive | inactive | 112
36 | COC1=C(OC)C(=O)C(C/C=C(\C)CC/C=C(\C)CC/C=C(\C)CC/C=C(/C)CC/C=C(\C)CC/C=C(\C)CC/C=C(\C)CC/C=C(\C)CC/C=C(\C)CCC=C(C)C)=C(C)C1=O | – | inactive | inactive | inactive | inactive | inactive | inactive | 117
37 | CC(=O)c1ccc2c(c1)c1cc(C(C)=O)ccc1n2CCNC(C)C | 1.18 µM (active) | 1.05 µM (active) | 0.525 µM (active) | 1.32 µM (active) | 0.833 µM (active) | 0.833 µM (active) | 1.32 µM (active) | –
